High-throughput results: PubChem, National Center for Advancing Translational Sciences (NCATS)
A selection: hits, their analogues and other compounds. The true share with any hit is near 9.4%.
Pf growth 96h: Primary qHTS for delayed death inhibitors of the malarial parasite plastid, 96 hour incubation | P. falciparum luciferase reporter growth, 96 h | Potency, µM (top dose mostly 28.7 µM), inactives show at the top dose activity change, negative = inhibition, usual class: inhibitors | hit rate 6.9% among 320,000; also: % is scaled to controls: 0 for no effect and ±100 for the full control effect
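Readout is luminescence from an integrated firefly luciferase in P. falciparum. Red cells, 2% hematocrit and 0.05% parasitemia final, were cultured with compound through two parasite generations (96 hours) at 37 C, 5% CO2.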
AMA1 RON2 block: qHTS for Inhibitors of AMA1-RON; Towards Development of Antimalarial Drug Lead: Primary Screen | AlphaScreen AMA1-biotinylated RON2 peptide binding | Potency, µM (doses to about 58.2 µM), inactives show at the highest dose activity change, negative = inhibition, hits mostly inhibitors | hit rate 0.2% among 360,000 | Plasmodium falciparum AMA1 (3D7) - RON2 peptide interaction;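 also: 0% = vehicle wells and -100% = peptide control; nearly all actives have a fitted effect of over 45% in size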
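AMA1 (3D7) with his tag at 25 nM final met compounds first, then biotinylated RON2 peptide at 25 nM; detection used donor plus acceptor beads, 10 µg/mL apiece, read by AlphaScreen after 30 min at room temperature.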
Pf growth 48h: Primary qHTS for delayed death inhibitors of the malarial parasite plastid, 48 hour incubation; hit rate 5.9% among 310,000; AID 504832, 2011; Potency, µM (doses to about 28.7 µM), without a hit: at the top dose activity change, negative = inhibition, most hits filed as inhibitors; P. falciparum luciferase growth in erythrocytes, 48 h; also: % is scaled to controls: 0 for no effect and ±100 for the full control effect
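Compounds are pin-transferred into medium, infected erythrocytes (2% hematocrit, 0.1% parasitemia final) are added, and plates sit one parasite generation at 37 C in 5% CO2. Detection reagent is then added and luminescence measured.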
SARS PLpro yeast: qHTS of Yeast-based Assay for SARS-CoV PLP. S. cerevisiae expressing SARS-CoV PLpro, growth rescue. Potency, µM (series often up to 32.9 µM), for the others: at the top dose activity, positive = growth rescue, hits mostly activators. hit rate 0.19% among 330,000. AID 485353, 2010; calls by dose curve; also: 0% is about no effect; nearly all actives have a fitted effect of over 55% in size
Active calls of the source: *; ? = inconclusive; . = not tested or not shown; ! = not active in a repeat. Unless noted, calls follow the shape of the dose curve; as a rule, active = well fitted curve in the direction sought with a large enough effect; inconclusive = small, poorly fitted or top-dose-only effect, or another doubt; inactive = no such curve, though single readings can be large; an effect the other way counts as inactive or inconclusive. Potency is read from the fitted curve at half-maximal effect.

SMILES | Pf growth 96h | AMA1 RON2 block | Pf growth 48h | SARS PLpro yeast
Cc1ccc(C)c(Cn2nnc3c(=O)[nH]c(C(=O)NCc4ccco4)nc32)c1 | ? | 62% | -10% | 2%
CCOC(=O)C1CCN(c2nc3ccccc3nc2C(C#N)C(=O)OC(C)COC)CC1 (centres undefined) | ? | -10% | 8.3µM* | -1%
CC(C)NC(=O)c1cc2n(n1)C(C(F)(F)F)CC(c1ccco1)N2 (centres undefined) | 22% | 2% | ? | 0%
O=C(N/N=C/c1c(O)ccc2ccccc12)c1cccnc1 | -6% | 37% | ? | -9%
Cc1cccc(N2CCN(c3nnnn3-c3ccccc3)CC2C)c1 (centres undefined) | 5.9µM* | -5% | . | ?
CC(=O)N(CCC(Cc1ccccc1)c1ccc2c(c1)OCO2)Cc1ccc(Cl)cc1 (centres undefined) | 8.3µM* | ? | 9.3µM* | -6%
Fc1ccccc1N1CCN(C(c2cccs2)c2nnnn2CCc2ccccc2)CC1 (centres undefined) | ? | -12% | 8.3µM* | -1%
Nc1ccc2cn[nH]c2c1 | 31% | -1% | 5% | 0%
Cc1nc(N2CCN(C)CC2)c2sc(=S)n(C)c2n1 | 9.3µM* | 13% | . | -12%
COc1ccc(CNC(=O)C(OC(C)=O)c2ccccn2)cc1 (centres undefined) | 15µM* | 30% | 29% | -5%
CN(C)C(=O)NC(Nc1cccc([N+](=O)[O-])c1)C(Cl)(Cl)Cl (centres undefined) | 20% | -8% | ? | 1%
CCn1ncc(CN2CCN(Cc3cccc(OC)c3)C(CCO)C2)c1C (centres undefined) | 7.4µM* | 4% | 0% | -1%
O=C(Nc1ccc(Cl)cc1)Nc1nnc(SCc2ccc(Cl)cc2)s1 | 5.2µM* | -8% | -7% | -29%
Cc1ccc(-n2ncc3c(N4CCN(c5ccccc5)CC4)ncnc32)c(C)c1 | ? | 4% | 12µM* | 6%
C/C=C(\C)C(=O)Nc1cccc(C2=NOC3(C2)C[C@H](C(N)=O)N(C(=O)C(c2ccccc2)c2ccccc2)C3)c1 (some centres undefined) | 12µM* | -1% | 9.3µM* | -4%
Cc1ccc(S(=O)(=O)CC(c2ccccc2)N2CCCCC2)cc1 (centres undefined) | 10µM* | -8% | -6% | 2%
COc1ccc(-n2c(Cc3cccn3C)nnc2SCC(=O)N2CCCc3ccccc32)cc1 | 13% | -12% | ? | -17%
NC(=O)C1CCN(c2nc(-c3ccccc3)nc3c2oc2ccccc23)CC1 | 1.5µM* | 14% | 31% | 9%
COc1ccccc1Cn1c(=O)c2ccccc2n2c(Sc3ncnc4sccc34)nnc12 | 17% | -11% | ? | -4%
CC(C)C(=O)NC(Nc1cccc([N+](=O)[O-])c1)C(Cl)(Cl)Cl (centres undefined) | 23% | 2% | 1.9µM* | 1%
COc1ccc(CCNC(=O)CS(=O)(=O)c2cn(CC(=O)N(C(C)C)C(C)C)c3ccccc23)cc1OC | 10µM* | 16% | ? | 4%
COc1cccc(NC(=O)CN(C)C(=O)c2cc(C)on2)c1 | 11% | 0% | 13% | -2%
Fc1c(F)c(F)c(/C=N/NC(=S)Nc2cccnc2)c(F)c1F | ? | 57% | ? | 0%
Brc1cccc(CNc2nc3ccccc3n2CCN2CCCCC2)c1 | 12µM* | -5% | ? | 0%
Cc1cc(C)c(CN2CCC(n3nccc3NC(=O)CCOc3ccccc3)CC2)cc1C | 13µM* | -12% | ? | 0%
SMILES | Pf growth 96h | AMA1 RON2 block | Pf growth 48h | SARS PLpro yeast
COc1cccc(CN=c2c([N+](=O)[O-])nn(-c3ccccc3C)n2O)c1 | ? | -14% | -28% | -1%
COc1ccc(N2c3ccccc3CN(Cc3ccccc3)[C@@H](C)[C@H]2Cc2c(C)cccc2C)cc1 | . | -25% | . | .
CCN(CC)S(=O)(=O)c1ccc(C(=O)Oc2ccc3c(c2)OCO3)cc1 | 3.3µM* | -1% | -24% | 0%
Cc1ccc(C)c(OCC(=O)NCC(C)(C)N2CCOCC2)c1 | ? | 0% | 0% | -5%
CCOC(=O)c1ccc(N(C(=O)c2cnccn2)C(C(=O)NC2CCCCC2)c2cn(C)nc2C)cc1 (centres undefined) | ? | -10% | ? | ?
CC(C)C(C(=O)O)N1C(=O)/C(=C/c2cccn2C)SC1=S (centres undefined) | 23% | -25% | 9% | 27%
O=C(O)CN1C(=O)CSC1=S | 31% | 68% | 33% | -1%
O=C(O)c1cc([N+](=O)[O-])ccc1Nc1ccccc1 | 10µM* | 11% | 13% | -3%
CC(C)Cc1ccc(/C=C/C(=O)NC2CC2)cc1 | 2.1µM* | 8% | ? | -33%
